# Assay outcomes deposited in PubChem BioAssay by National Center for Advancing Translational Sciences (NCATS).
# Abeta yeast res: qHTS for compounds that reverse cellular toxicity of Amyloid beta (A-beta) peptide in yeast: Primary Screen. Potency, µM (series often up to 46.1 µM), actives largely listed as activators. AID 1347071, 2019. yeast expressing A-beta42, growth rescue, OD600, 48 h; response scale: 0% DMSO, 100% iron-clioquinol control. 410,000 tested, 0.063% active; also: nearly all actives have a fitted effect of over 55% in size
#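 Yeast A-beta toxicity model in growth medium with pinned compounds, 48 h at 30 C; growth read as absorbance at 600 nm. Normalized to FeCl3/clioquinol equimolar mix (positive) and DMSO (negative).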
# Mito fusion yeast: qHTS Assay for Small Molecule Inhibitors of Mitochondrial Division or Activators of Mitochondrial Fusion; AID 485298, 2010; 320,000 tested, 0.23% active; S. cerevisiae fusion-defective mutant growth rescue, CellTiterGlo 48 h; Potency, µM (series often up to 46.1 µM), hits mostly activators; also: nearly all actives have a fitted effect of over 45% in size
#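 Read-out: ATP-based luminescence (CellTiterGlo, 10 min ambient) reporting growth of fusion-defective ts yeast after 48 hours at 37C on glycerol/ethanol YPEG medium in the presence of compound.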
# TDP-43 yeast inh: qHTS of TDP-43 Inhibitors; TDP-43 expressing yeast growth rescue, BacTiter-Glo, 24 h; Potency, µM (top dose mostly 46.1 µM), actives largely listed as activators; 410,000 tested, 1.8% active; AID 652104, 2013; also: nearly all actives have a fitted effect of over 50% in size
#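 Galactose-induced TDP-43 yeast, OD600=0.02, compound pinned; 24 hr, 30 deg C; BacTiter-Glo luminescence for growth. Inhibitors of TDP-43 toxicity read as activators.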
# aSyn yeast inh: qHTS of alpha-syn Inhibitors | Potency, µM (top dose mostly 46.1 µM), usual class: activators | AID 652106, 2013 | Yeast expressing alpha-synuclein, growth rescue, BacTiter-Glo, 24 h | 370,000 tested, 0.14% active; also: nearly all actives have a fitted effect of over 65% in size
#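 Rescue of yeast growth: cells expressing toxic alpha-synuclein, induced in galactose at OD600 0.02, incubated with compound 24 h at 30 C. ATP luminescence quantified growth; inhibitors of toxicity appear as activators.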
# FUS suppressor: qHTS for Suppressors of FUS Proteinopathy: Primary screen using FUS-linked yeast assay; S. cerevisiae FUS-expressing, growth rescue, OD600, 24 h; Potency, µM (series often up to 76.6 µM), actives largely listed as activators; 390,000 tested, 0.24% active; AID 1347120, 2019; also: nearly all actives have a fitted effect of over 55% in size
#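 Compound concentration series was pinned onto galactose-induced FUS-expressing yeast seeded at OD 0.005. Plates sat 24hr at 30C; absorbance at 600 nm gave growth. DMSO served as background control.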
# Numbers stand for hits; - = inactive; ? = inconclusive; . = no result given; [ ] = remark or other dose. Rows were chosen to be rich in hits. Some 2.2% of all compounds tested hit in one or more screens of this group. Calls follow the shape of the dose curve; as a rule, active = well fitted curve in the direction sought with a large enough effect; inconclusive = small, poorly fitted or top-dose-only effect, or another doubt; inactive = no such curve, though single readings can be large; an effect the other way counts as inactive or inconclusive.
SMILES,Abeta yeast res,Mito fusion yeast,TDP-43 yeast inh,aSyn yeast inh,FUS suppressor
Cn1c(=O)c2cc(S(=O)(=O)N3CCN(CCO)CC3)ccc2n(C)c1=O,.,.,.,.,-
CC(C)=CCC/C(C)=C/CNCC(=O)N1c2ccccc2[C@]2(c3ccccc3)C[C@@H]3C(=O)N(C/C=C(\C)CCC=C(C)C)CC(=O)N3[C@H]12,.,.,.,.,12.6µM
CC(C)CNC(=O)C1=CC(c2ccc3c(c2)OCO3)=NS(=O)(=O)N1C,-,.,-,.,-
Cc1ccccc1CSCC(=O)Nc1ccccc1F,-,-,?,-,-
Cc1ccccc1NCc1cccn1-c1nnc(N2CCOCC2)s1,-,.,-,13µM,-
Cc1ccc(-c2nnc(NC(=O)c3ccco3)s2)cc1,-,-,-,-,-
O=C1c2ccccc2C(=O)N1C1C=CC=CC=C1,-,.,25.1µM,?,-
O=C(Cc1ccccc1F)N1CCC(n2nnc3ncccc32)CC1,.,.,.,.,-
CCOc1ccc(C(=O)NCc2nc3cccnc3n2Cc2cccc(OC)c2)cc1,-,.,-,.,-
CC(=O)C(Cl)C(=O)Nc1ccccc1 (stereo not drawn),-,-,3.55µM,-,-
O=C(O)CCN1C(=O)/C(=C/c2cccc(OCc3ccc(F)cc3)c2)SC1=S,.,.,.,.,-
Cc1ccc(CCNS(=O)(=O)c2ccc(C)cc2)cc1,-,-,16µM,.,-
C=CCOc1c(Br)cc(CNc2ccc(NC(=O)CCC)cc2)cc1OCC,?,-,?,-,-
COc1cccc(C(=O)NCCSCc2c(F)cccc2Cl)c1,-,-,11.2µM,-,-
CC(=O)Nc1sc2c(c1-c1nc3ccccc3s1)CNC2,.,.,.,.,-
CC(=O)Nc1ccccc1,-,.,-,-,-
Cc1ccc(S(=O)(=O)c2nc(S(C)(=O)=O)sc2N(C)Cc2ccccc2)cc1,-,.,-,.,?
O=[N+]([O-])c1ccc(NC(=S)N2CCc3ccccc3C2)cc1,-,?,25µM,?,.
COc1ccc(/C(N)=N/OC(=O)c2cccs2)cc1,-,-,15.8µM,-,-
CC(=O)Oc1ccc(-c2csc(Nc3ccc(Cl)cn3)n2)cc1,-,-,12.6µM,-,-
CN(C)c1ccc(-c2ccnc3c2CC(C)(C(=O)Nc2cccc(OC(F)(F)F)c2)O3)cc1 (stereo not drawn),-,.,-,-,-
O=C(N/N=C/c1ccccc1C(=O)O)c1ccccc1Br,-,-,-,-,-
C=CCn1c(SCc2ccc3nonc3c2)nnc1-c1cccs1,-,-,18µM,-,-
CCCCC(=O)NC(c1cccs1)c1cc(Cl)c2cccnc2c1O (stereo not drawn),?,-,-,22µM,-
COc1cccc(NC(=O)c2ccc(-c3nc(COc4ccccc4)c(C)o3)cc2)c1,-,.,-,.,-
SMILES,Abeta yeast res,Mito fusion yeast,TDP-43 yeast inh,aSyn yeast inh,FUS suppressor
O=C(NC1CCSc2ccccc21)c1cccc(Cl)c1 (stereo not drawn),-,-,5.6µM,-,-
O=C(Cn1nc2c(cc1=O)CCCC2)NCc1ccccc1Cl,-,.,-,.,-
Cc1ccc(-c2nc(C(=O)NC3CCCCCC3)no2)cc1,-,.,18µM,-,-
C=CCOn1c(C)c(C(C)=O)c2c3no[n+]([O-])c3ccc21,-,-,7.08µM,-,-
Cc1ccc(CN(C#N)c2nc(C)cc(C)n2)cc1,-,-,35µM,-,-
O=S(=O)(NCCc1ccccc1)c1cnc(Cl)c(Br)c1,-,-,11µM,-,.
CC(C)(C)OC(=O)N(c1cccc2cccnc12)S(=O)(=O)c1ccccc1Br,.,.,.,-,.
O=C(CSc1nc2ccc(Nc3nc(N4CCOCC4)nc(N4CCOCC4)n3)cc2s1)Nc1ccccc1Cl,-,-,-,-,-
O=C(c1ccc2c(c1)OCO2)N1CCN(S(=O)(=O)c2ccccc2)CC1,-,-,-,-,.
NC(=S)N/N=C/c1ccc(-c2ccc(Cl)c(Cl)c2)o1,-,-,20µM,-,-
Cc1sc2nc(CSc3ccccc3)nc(N3CCC(C(N)=O)CC3)c2c1C,-,-,-,-,?
O=C(c1ccc(S(=O)(=O)Cc2cc(F)ccc2F)c([N+](=O)[O-])c1)N1CCOCC1,-,.,20µM,-,-
